According to PubChem BioAssay (NCATS):
Inconclusive results are not listed. Active and inactive are the calls of the source. Calls come from the whole dose curve; as a rule, active = well fitted curve in the direction sought with a large enough effect; inconclusive = small, poorly fitted or top-dose-only effect, or another doubt; inactive = no such curve, though single readings can be large; an effect the other way counts as inactive or inconclusive.

What was measured:
[1] = MultiTox-Fluor Cytotoxicity Assay - LYMP1-001 - Live Cells (AID 947); details: LYMP1-001 lymphoblastoid cells, live-cell protease fluorescence viability; series mostly up to 92.2 µM
[2] = Cell Viability - LYMP1-002 - Assay at 16 hr (AID 948); details: LYMP1-002 lymphoblastoid cell viability; series mostly up to 92.2 µM
How it was run: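 LYMP1-002 human lymphoblastoid cells, 2500/well, were treated with compounds for 16 hr at 37 C in complete medium. Viability was read as intracellular ATP by CellTiter-Glo luminescence, and AC50 was derived from a Hill fit to concentration-response data.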

[3] = MultiTox-Fluor Cytotoxicity Assay - LYMP1-002 - Live Cells (AID 955); details: LYMP1-002 lymphoblastoid live-cell protease fluorescence viability; series mostly up to 46.1 µM;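 note: cells exposed to compound for 16 hours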
How it was run: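 After 16 h compound exposure at 37 C, live LYMP1-002 lymphoblastoid cells (2500/well) were quantified by cleavage of cell-permeant GF-AFC substrate, read at 405/510 nm after 60 min. Concentration-response fitted with Hill equation for AC50.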

[4] = MultiTox-Fluor Cytotoxicity Assay - LYMP1-003 - Dead Cells (AID 961); details: LYMP1-003 lymphoblastoid cells, dead-cell protease fluorescence; series mostly up to 92.2 µM; note: nearly all actives have a fitted effect of over 70% in size
How it was run: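 Human lymphoblastoid LYMP1-003 cells (2500/well) were treated with compounds for 16 hr at 37 C in complete medium. Dead-cell protease release was read by bis-AAF-R110 fluorescence (Ex/Em 485/520). AC50 came from Hill fits, normalized to DMSO and 15 uM tetraoctylammonium bromide.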

[5] = MultiTox-Fluor Cytotoxicity Assay - LYMP1-003 - Live Cells (AID 962); details: LYMP1-003 lymphoblastoid cells, MultiTox-Fluor live-cell protease fluorescence; series mostly up to 92.2 µM;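 note: cells exposed to compound for 16 hours at 37 °C; cytotoxic hits lower the live-cell protease signal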
How it was run: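 Live-cell protease activity (GF-AFC substrate, 405/510 nm, 60 min at room temperature) after 16 h, 37 C compound exposure of human lymphoblastoid LYMP1-003 cells; concentration-response fitted to the Hill equation for AC50.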

[6] = Cell Viability - LYMP1-003 - Assay at 24 hr (AID 963); details: LYMP1-003 lymphoblastoid cell viability; series mostly up to 92.2 µM
How it was run: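 Concentration-response qHTS: ATP loss measured by CellTiter-Glo luminescence after 24 h compound exposure at 37 C. Cells were LYMP1-003 human lymphoblastoid, 2500 per well. AC50 derived via standard Hill equation modeling.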

[7] = Cell Viability - LYMP1-003 - Assay at 40 hr (AID 964); details: LYMP1-003 lymphoblastoid viability; series mostly up to 92.2 µM; note: nearly all actives have a fitted effect of over 60% in size
How it was run: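 Viability is taken as cellular ATP, read by CellTiter-Glo luminescence after 40 h of compound exposure at 37 C. Cells: human lymphoblastoid line LYMP1-003 at 2500/well; AC50 values derived by Hill-equation fitting of concentration-response data.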

[8] = Cell Viability - LYMP2-003 (AID 965); details: LYMP2-003 lymphoblastoid cell viability; series mostly up to 92.2 µM;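 note: cells exposed to compounds for 24 h before reading; nearly all actives have a fitted effect of over 50% in size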
How it was run: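 Human lymphoblastoid LYMP2-003 cells, 2500/well, exposed to compounds for 24 h at 37 C in complete medium. Viability read as intracellular ATP by CellTiter-Glo luminescence; AC50 from Hill-equation fits of qHTS concentration-response data.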

[9] = Cell Viability - LYMP2-005 (AID 967); details: LYMP2-005 lymphoblastoid cell viability; series mostly up to 92.2 µM
How it was run: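 Human lymphoblastoid LYMP2-005 cells, 2,500 per well in complete medium, rested 5 h at 37C then compound-treated 24 h at 37C. Intracellular ATP read by CellTiter-Glo luminescence after 30 min at room temperature; AC50 from Hill-equation fits of concentration-response data.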

[10] = Cell Viability - LYMP2-009 (AID 968); details: LYMP2-009 lymphoblastoid cell viability; series mostly up to 92.2 µM; note: nearly all actives have a fitted effect of over 55% in size
[11] = Cell Viability - LYMP2-011 (AID 969); details: LYMP2-011 lymphoblastoid cells viability; series mostly up to 92.2 µM; note: nearly all actives have a fitted effect of over 60% in size
How it was run: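 Cytotoxicity qHTS with ATP content as read-out: lymphoblastoid cells (2500/well) exposed to compound for 24 h at 37 C, then luciferase luminescence measured. Concentration-response data fitted with the standard Hill equation to give AC50.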

[12] = Cell Viability - LYMP2-013 (AID 970); details: LYMP2-013 lymphoblastoid cells viability; series mostly up to 92.2 µM; note: nearly all actives have a fitted effect of over 55% in size
How it was run: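 qHTS cytotoxicity: ATP-dependent luminescence (CellTiter-Glo, 30 min room temperature) read after 24 h compound exposure at 37 C of 2500 LYMP2-013 lymphoblastoid cells per well. Concentration-response fitted with Hill equation to give AC50.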

[13] = Cell Viability - LYMP2-015 (AID 971); details: LYMP2-015 lymphoblastoid cell viability; series mostly up to 92.2 µM; note: nearly all actives have a fitted effect of over 55% in size
How it was run: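 Cytotoxicity readout: decrease in intracellular ATP (CellTiter-Glo luminescence) in 2500 LYMP2-015 lymphoblastoid cells/well after 24 h compound exposure at 37 C. Concentration-response data fitted with the standard Hill equation to give AC50.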

[14] = Cell Viability - LYMP2-017 (AID 972); details: LYMP2-017 lymphoblastoid cell viability; series mostly up to 92.2 µM; note: nearly all actives have a fitted effect of over 55% in size
How it was run: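 CellTiter-Glo luminescence (cellular ATP, 30 min RT) measured cytotoxicity after 24 hr compound treatment at 37 C. Cells were a human lymphoblastoid line, LYMP2-017, plated at 2500/well and incubated 5 hr first; concentration-response fitted with Hill equation for AC50.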

[15] = Cell Viability - LYMP2-019 (AID 973); details: LYMP2-019 lymphoblastoid cell line viability; series mostly up to 92.2 µM; note: nearly all actives have a fitted effect of over 55% in size
How it was run: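 AC50 values come from Hill-equation fits of luminescent intracellular ATP (CellTiter-Glo, 30 min, room temperature) following 24 h compound exposure at 37 C. Cells: LYMP2-019 lymphoblastoid line, 2500 per well, in complete culture medium.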

[16] = Cell Viability - LYMP2-021 (AID 974); details: LYMP2-021 lymphoblastoid cells viability; series mostly up to 92.2 µM; note: nearly all actives have a fitted effect of over 55% in size
How it was run: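 AC50 values come from Hill-equation fits to CellTiter-Glo luminescence (ATP content), read after 24 hour compound exposure at 37 C of 2500 LYMP2-021 lymphoblastoid cells/well; tetraoctylammonium bromide as positive control.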

[17] = Cell Viability - LYMP2-023 (AID 975); details: LYMP2-023 lymphoblastoid cell viability; series mostly up to 92.2 µM
How it was run: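 Intracellular ATP, read by CellTiter-Glo luminescence, reports viability after 24 hr compound exposure at 37 C. 2500 lymphoblastoid cells/well (LYMP2-023) seeded 5 hr beforehand; Hill fits give AC50; positive control tetraoctylammonium bromide.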

[18] = Cell Viability - LYMP2-025 (AID 976); details: LYMP2-025 lymphoblastoid cell viability; series mostly up to 92.2 µM
How it was run: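 Cytotoxicity read as loss of intracellular ATP (luciferase luminescence) after 24 h compound treatment at 37 C. Uses LYMP2-025 lymphoblastoid cells in 1536-well format; Hill-equation modelling gives AC50; tetraoctylammonium bromide as positive control.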

[19] = Cell Viability - LYMP2-006 (AID 978); details: LYMP2-006 lymphoblastoid cell viability, qHTS; series mostly up to 92.2 µM; note: nearly all actives have a fitted effect of over 60% in size
How it was run: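 Human lymphoblastoid cells (LYMP2-006), 2500/well in complete medium, were treated with compound for 24 hr at 37 C. Cellular ATP was read by CellTiter-Glo luminescence after 30 min, and AC50 values came from Hill-equation fits of concentration-response data.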

[20] = Cell Viability - LYMP2-007 (AID 979); details: LYMP2-007 lymphoblastoid cell viability; series mostly up to 92.2 µM;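 note: cells exposed to compound for 24 h before reading; nearly all actives have a fitted effect of over 60% in size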
How it was run: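 AC50 values come from Hill-equation fits of luminescent intracellular ATP (CellTiter-Glo, 30 min, room temperature) following 24 h compound exposure at 37 C. Cells: LYMP2-007 lymphoblastoid line, 2500 per well, in complete culture medium.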

Measured: Potency

CCOc1cc(C=O)ccc1O
inactive: all assays above
